Results from PubChem BioAssay (EPA / NIEHS).
“And” between values parts separate entries of the source, which are not always exact repeats. Equal entries are not always repeated. Some compounds were tested as several samples or in several runs, with calls that do not always agree. The source made the active and inactive calls. The calls were made as follows: active = hit-call score of the fitted dose curve at least 0.9, where 1 is the maximum; inactive = score below 0.9.

Key:
[1] = BSK_3C_SRB: Viability Assessment in the BioMAP Diversity Plus: 3C Assay (AID 2283023); conditions: primary human endothelial cells (HUVEC);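 also: fitted both ways against DMSO so a hit may be signal rise or drop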
Procedure, shortened: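 Primary human umbilical vein endothelial cells in the 3C system were read 24 h after compound dosing. Total protein was stained with 0.1% sulforhodamine B after 10% TCA fixation and read at 560 nm, with bidirectional fitting against DMSO as baseline.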

[2] = read-out: Matrix Metallopeptidase 1 (MMP1), MMP1 (gene 4312); assay: BSK_BE3C_MMP1: BioMAP Diversity Plus: BE3C Assay for Matrix Metallopeptidase 1 (MMP1) Biomarker Activity (AID 2283024); conditions: primary human bronchial epithelial cells; actives raise or lower the signal
Procedure, shortened: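 In this multiplexed primary-cell system, human bronchial epithelium received chemicals for 24 h before an ELISA for MMP1. Values reflect bidirectional fits normalised to the DMSO baseline.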

[3] = BSK_3C_Vis: BioMAP Diversity Plus: 3C Assay for Morphology Visualization (AID 2283025); conditions: primary human endothelial cells (HUVEC);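 also: fitted both ways so gain or loss versus DMSO counts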;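 as to AC50: light microscopy image of cell morphology used as background control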
Procedure, shortened: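 Light-microscopy morphology readout, 24 h exposure, human primary umbilical vein endothelium; analysed relative to DMSO with bidirectional fitting.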

[4] = read-out: Pselectin, SELP (gene 6403); assay: BSK_4H_Pselectin: BioMAP Diversity Plus: 4H Assay for Pselectin Biomarker Activity (AID 2283026); conditions: primary human endothelial cells (HUVEC); actives raise or lower the signal
Procedure, shortened: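 Bidirectional fits against DMSO gave the endpoint. Cells: primary human umbilical vein endothelium, chemical-treated for 24 h before ELISA detection of P-selectin.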

[5] = BSK_4H_SRB: Viability Assessment in the BioMAP Diversity Plus: 4H Assay (AID 2283027); conditions: primary human endothelial cells (HUVEC);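 also: cells exposed to compound for 24 h before staining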;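 as to AC50: curves fitted both ways versus DMSO so AC50 may be loss or gain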
Procedure, shortened: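 HUVEC, 24 h post-dose; 10% TCA fix, 0.1% SRB stain, A560 nm. Total protein = overt cytotoxicity, parallel to biomarker read. Bidirectional fit vs DMSO baseline.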

[6] = BSK_BE3C_SRB: Viability Assessment in the BioMAP Diversity Plus: BE3C Assay (AID 2283028); conditions: primary human bronchial epithelial cells;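 as to AC50: fitted both ways so AC50 may mark signal gain or loss versus DMSO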
Procedure, shortened: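 Human primary bronchial epithelial cells were exposed to test chemicals for 24 h. Total protein in parallel cultures was then measured by staining with 0.1% sulforhodamine B after 10% TCA fixation, with absorbance read at 560 nm. Activity was fitted bidirectionally against DMSO.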

[7] = read-out: Thrombomodulin, THBD (gene 7056); assay: BSK_3C_Thrombomodulin: BioMAP Diversity Plus: 3C Assay for Thrombomodulin Biomarker Activity (AID 2283029); conditions: primary human endothelial cells (HUVEC); actives raise or lower the signal
Procedure, shortened: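 In a multiplexed primary-cell system, human umbilical vein endothelium received chemical and was assayed 24 h later for thrombomodulin by ELISA. Parallel cultures were SRB-stained (0.1% SRB after 10% TCA fixation, read at 560 nm) to flag cytotoxicity.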

[8] = read-out: Urokinase-type plasminogen activator receptor (uPAR), PLAUR (gene 5329); assay: BSK_4H_uPAR: BioMAP Diversity Plus: 4H Assay for Urokinase-type plasminogen activator receptor (uPAR) Biomarker Activity (AID 2283030); conditions: primary human endothelial cells (HUVEC); actives raise or lower the signal
Procedure, shortened: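 Primary human umbilical vein endothelial cells were exposed to chemical for 24 h before cell-surface uPAR was quantified by ELISA. Activity was fitted bidirectionally against the DMSO negative control baseline.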

[9] = read-out: Human Leukocyte Antigen - DR isotype (HLADR), HLA-DRA (gene 3122); assay: BSK_BE3C_HLADR: BioMAP Diversity Plus: BE3C Assay for Human Leukocyte Antigen - DR isotype (HLADR) Biomarker Activity (AID 2283032); conditions: primary human bronchial epithelial cells; actives raise or lower the signal
Procedure, shortened: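 BioMAP BE3C format: human bronchial epithelium, 24 h compound treatment, ELISA detection of HLA-DR, with bidirectional analysis relative to DMSO.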

[10] = read-out: Vascular endothelial growth factor receptor 2 (Homo sapiens) (UniProt P35968); assay: BSK_4H_VEGFRII: BioMAP Diversity Plus: 4H Assay for Vascular endothelial growth factor receptor 2 (VEGFR2) Biomarker Activity (AID 2283031); conditions: primary human endothelial cells (HUVEC); actives raise or lower the signal;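 as to AC50: cell-surface VEGFR2 protein level quantified by ELISA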
Procedure, shortened: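 Primary human umbilical vein endothelial cells in the BioMAP 4H system were dosed with test chemical, and 24 h later VEGFRII was measured by ELISA. Activity was fitted bidirectionally against DMSO as negative control and baseline.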

Measured: AC50

COc1cccc(-c2ccc(/C=C\CN3CCCCCC3)cc2Cl)c1
active: [1] 25.8 µM | [2] 4.82 µM | [3] 14.9 µM | [4] 26.5 µM | [5] 27.9 µM | [8] 26.9 µM | [9] 29.4 µM
inactive: [6] | [7]

CC/C(=C\C(=N/O)C(N)=O)C(C)[N+](=O)[O-] (stereo not drawn)
inactive: all assays above

CC(=O)OC[C@H]1O[C@@](COC(C)=O)(O[C@H]2O[C@H](COC(C)=O)[C@@H](OC(C)=O)[C@H](OC(C)=O)[C@H]2OC(C)=O)[C@@H](OC(C)=O)[C@@H]1OC(C)=O
not listed: [10]
inactive: all other assays above

COC(=O)c1ccccc1O
not listed: [10]
inactive: all other assays above

O=C(O)CC(O)C(=O)O (stereo not drawn)
not listed: [10]
inactive: all other assays above

CNS(=O)(=O)c1cc(C(=O)N2CCC(CCN3C4CCC3CC(n3c(C)nc5ccccc53)C4)(c3cccc(F)c3)CC2)c(Cl)cc1F (stereo not drawn)
active: [1] 20.6 µM | [2] 20 µM | [3] 15.2 µM | [4] 13.2 µM | [5] 11.8 µM | [8] 0.148 µM
inactive: [6] | [7] | [10] | [9]

CCOC(=O)c1ccc(C2CCC(NC[C@H](O)COc3ccc(O)c(NS(C)(=O)=O)c3)CC2)cc1 (stereo partly drawn)
active: [1] 25.1 µM | [3] 37.1 µM | [4] 27 µM | [5] 27.5 µM
inactive: all other assays above

CC(C)CC(C)(O)C#CC(C)(O)CC(C)C (stereo not drawn)
not listed: [10]
inactive: all other assays above

CCCCCCCCCCCCc1ccccc1
active: [4] 31.5 µM
not listed: [10]
inactive: all other assays above

CC(C)=CCCC(C)=CC=O
inactive: all assays above

Cn1cnc([N+](=O)[O-])c1Sc1ncnc2nc[nH]c12
active: [1] 19.9 µM and 12.6 µM and 14 µM | [7] 3.36 µM
inactive: [2] | [3] | [4] | [5] | [6] | [7] | [8] | [9]

Cc1ccc(N)cc1O
inactive: all assays above

CCOC(=O)CC(CC(=O)OCC)(OC(C)=O)C(=O)OCC
not listed: [10]
inactive: all other assays above

Nc1nc2ncc(CNc3ccc(C(=O)N[C@@H](CCC(=O)O)C(=O)O)cc3)nc2c(=O)[nH]1
inactive: all assays above

CCOCCO
inactive: all assays above

CC(C)=CCC/C(C)=C/CO
inactive: all assays above

O=C(O)CCN(C1(C(=O)NO)CCCC1)S(=O)(=O)c1ccc(Oc2ccc(F)cc2)cc1
inactive: all assays above

CC(O)CN(CCN(CC(C)O)CC(C)O)CC(C)O (stereo not drawn)
inactive: all assays above

Cn1c(=O)c2c(ncn2C)n(C)c1=O
inactive: all assays above

COC(=O)CC(=O)OC
inactive: all assays above

CCc1cc(SCc2sc(-c3ccc(C(F)(F)F)cc3)nc2CN2CCN(c3ccc(OC)cc3)CC2)ccc1OCC(=O)O
active: [1] 5.75 µM | [2] 9.73 µM | [3] 14.5 µM | [4] 11.3 µM | [5] 11.8 µM | [6] 5.19 µM | [7] 37 µM | [8] 16 µM | [9] 5.41 µM

CCCCCCc1ccc(O)cc1O
active: [1] 34.9 µM | [3] 39.8 µM | [4] 32.3 µM | [5] 32.5 µM | [6] 35.5 µM | [8] 36.6 µM | [9] 29.5 µM
inactive: [2] | [7] | [10]

Cc1ccc(S(=O)(=O)O)cc1C
not listed: [10]
inactive: all other assays above

COc1ccc2sc(C(=O)Nc3nnn[nH]3)c(OC(C)C)c2c1
inactive: [6] | [7]
active: [1] 12.5 µM | [2] 14.2 µM | [3] 21.9 µM | [4] 4.45 µM | [5] 20 µM | [8] 12.7 µM | [10] 17.6 µM | [9] 19.9 µM

CC(C)c1cccc(C(C)C)c1N1C(=O)c2ccc(O)cc2C1=O
active: [1] 17.3 µM | [3] 5.57 µM | [4] 8.54 µM | [5] 12.8 µM | [8] 14.6 µM | [10] 20 µM | [9] 14 µM
inactive: [2] | [6] | [7]

Cc1[nH]cnc1C[C@H]1CCc2c(C)c3ccccc3n2C1=O
active: [1] 26 µM | [3] 18.4 µM | [4] 21.4 µM | [5] 24 µM | [8] 22.5 µM
inactive: [2] | [6] | [7] | [9]

C[C@](N)(Cc1ccc(O)c(O)c1)C(=O)O
inactive: all assays above

CCOc1cccc(-n2cc(C(=O)N3CCN(c4cc(C(=O)O)c5ccccc5c4)CC3)nc2-c2ccc(C)cc2)c1
active: [1] 16.8 µM | [2] 33.4 µM | [3] 38 µM | [4] 26.2 µM | [5] 13.7 µM | [6] 31.3 µM | [8] 12.7 µM | [10] 18.2 µM | [9] 24.5 µM
inactive: [7]

CC1=CC(=O)CC(C)(C)C1
inactive: all assays above

O=C1CCCCCN1
not listed: [10]
inactive: all other assays above

CC(C)CCCCCCOC(=O)c1ccc(C(=O)OCCCCCCC(C)C)c(C(=O)OCCCCCCC(C)C)c1
not listed: [10]
inactive: all other assays above

CC(C)=CCC/C(C)=C\CO
not listed: [10]
inactive: all other assays above

COCCOCCOCCOC
not listed: [4]
inactive: all other assays above

Cc1ccc(O)cc1
not listed: [10]
inactive: all other assays above

CC(C)=CCCC(C)CCO (stereo not drawn)
not listed: [4]
inactive: all other assays above

Nc1ccc(Nc2ccccc2)cc1
active: [2] 8.67 µM | [4] 3.97 µM
not listed: [8] | [10]
inactive: all other assays above

O=C(O)c1cccc(N(Cc2cccnc2)c2ccc(OC(F)F)c(OC(F)F)c2)c1
not listed: [4]
inactive: all other assays above

Oc1ccc2c(c1)-c1ccccc1C2
active: [1] 19.6 µM | [3] 39 µM | [5] 10.2 µM
not listed: [4]
inactive: all other assays above

CCCC(=O)OCC
not listed: [4]
inactive: all other assays above

O=c1n(CC2CO2)c(=O)n(CC2CO2)c(=O)n1CC1CO1 (stereo not drawn)
active: [1] 17.5 µM | [3] 39 µM | [4] 11.8 µM | [5] 15.1 µM | [9] 34.7 µM
inactive: [2] | [6] | [7] | [8]
